Records with an inconclusive call do not appear. Activity calls are given as the source filed them. Unless noted, the call rests on the fitted dose curve; in most records, active means well fitted curve in the direction sought with a large enough effect in the repeat runs; inconclusive means weak or mixed curves; inactive means no such curve, though single readings can be large; an effect the other way counts as inactive or inconclusive.
Legend:
[1] = qHTS assay to identify small molecule antagonists of the progesterone receptor (PR) signaling pathway - cell viability counter screen (AID 1346798); further: nearly all actives have a fitted effect of over 50% in size; further: potency means the concentration at half of the fitted maximal effect; on activity change, negative = cytotoxicity: series mostly up to about 92 µM
In short: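 Cytotoxicity read as CellTiter-Glo luminescence (30 min, room temperature) in the same wells as the beta-lactamase readout. HEK293T PR-UAS-bla cells in charcoal-stripped 2% FBS received compound and R5020, then 16 h at 37C, 5% CO2.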

[2] = qHTS assay to identify small molecule antagonists of the TGF-beta/Smad signaling pathway - cell viability counter screen (AID 1346824); further: nearly all actives have a fitted effect of over 50% in size
In short: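 SBE-bla HEK 293T cells, incubated overnight, then compound plus 0.25 ng/mL TGF-beta1 (stock added) for 5 hr at 37 C. Viability was read in the same wells by CellTiter-Glo luminescence after 30 min at room temperature.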

[3] = qHTS assay to identify small molecule agonists of the TGF-beta/Smad signaling pathway - cell viability counter screen (AID 1346829); further: nearly all actives have a fitted effect of over 45% in size; further: potency means the concentration at half of the fitted maximal effect; on activity change, negative = cytotoxicity: top concentration of the series differs between compounds
In short: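 Compound-treated SBE-bla HEK 293T cells (5 hr, 37 C) were assessed for viability with CellTiter-Glo in parallel with the reporter read.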

[4] = qHTS assay to identify small molecule agonists of the TGF-beta/Smad signaling pathway (AID 1346859; active means well fitted activation curve with a large enough effect in the signal ratio in the repeat runs, not every such curve was filed as active; the % refers to the signal ratio; further: series mostly up to about 77 µM)
In short: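 Fluorescence (ex 405 nm; em 460 and 530 nm) was read 2 h after LiveBLAzer FRET substrate at RT. The preceding compound treatment of overnight-plated SBE-bla HEK293T cells lasted 5 h at 37 C.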

[5] = molecular target: Thyrotropin-releasing hormone receptor (Homo sapiens) (UniProt P34981); assay: qHTS assay to identify small molecule antagonists of the thyrotropin-releasing hormone receptor (TRHR) signaling pathway (AID 1346877; active means well fitted inhibition curve with a large enough effect in the repeat runs, not every such curve was filed as active; further: series mostly up to about 51 µM)
In short: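 TRHR-expressing HEK293 cells loaded with calcium dye for 2 h at 37 C; compounds pre-incubated 5 min at room temperature before TRH challenge at 1 nM final. Intracellular calcium fluorescence read kinetically for 3 min; 15 concentrations in triplicate.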

[6] = molecular target: Thyrotropin-releasing hormone receptor (Homo sapiens) (UniProt P34981); assay: qHTS assay to identify small molecule agonists of the thyrotropin-releasing hormone receptor (TRHR) signaling pathway (AID 1346891; calls by dose curve; further: series mostly up to about 58 µM)
In short: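 Agonist-mode intracellular calcium readout: kinetic fluorescence over 3 min at 1 s intervals after compound addition to TRHR-HEK293 cells (18 h seeded, 2 h dye-loaded at 37 C). Fifteen concentrations, triplicates.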

[7] = Human pregnane X receptor (PXR) small molecule agonists, qHTS cell viability counter screen (AID 1346977); further: nearly all actives have a fitted effect of over 50% in size; further: potency means the concentration at half of the fitted maximal effect
In short: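 Same-well viability read: CellTiter-Fluor added after 23 hr compound exposure, fluorescence measured 1 hr later. Cells were PXR-Luc HepG2 seeded at 2,000/well in 5% charcoal-stripped FBS medium, rested 5 hr before dosing at 37 C.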

[8] = Caspase-3/7 induction in HepG2 cells by small molecules, qHTS assay (AID 1346978); further: nearly all actives have a fitted effect of over 15% in size
In short: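 Wild-type HepG2 cells, 2,000/well, settled 5 hr at 37 C and 5% CO2, then compound-treated for 17 hr; caspase-3/7 activity read by luminescent Caspase-Glo 3/7 after 30 min at room temperature.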

[9] = Caspase-3/7 induction in CHO-K1 cells by small molecules, qHTS cell viability counter screen (AID 1346979); further: nearly all actives have a fitted effect of over 35% in size; further: potency means the concentration at half of the fitted maximal effect
In short: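 Cytotoxicity counter screen: CellTiter-Fluor added to compound-treated wild-type CHO-K1 cells at 16 h (37C, 5% CO2), fluorescence measured 1 h later; same wells as caspase-3/7 measurement.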

[10] = qHTS assay to identify small molecule agonists of the progesterone receptor (PR) signaling pathway - cell viability counter screen (AID 1346799; calls by dose curve; further: nearly all actives have a fitted effect of over 45% in size; further: potency means the concentration at half of the fitted maximal effect)
In short: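 Cytotoxicity measured by CellTiter-Glo luminescence (30 min, RT) in the same wells as the PR beta-lactamase agonist read. Those HEK293T cells had 16 h compound treatment at 37 C in 2% charcoal-stripped FBS medium.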
On the % scale 0 is the no-effect control and ±100 the full control effect.

Thyrotropin-releasing hormone receptor (Homo sapiens), sequence (P34981 whole entry, looked up): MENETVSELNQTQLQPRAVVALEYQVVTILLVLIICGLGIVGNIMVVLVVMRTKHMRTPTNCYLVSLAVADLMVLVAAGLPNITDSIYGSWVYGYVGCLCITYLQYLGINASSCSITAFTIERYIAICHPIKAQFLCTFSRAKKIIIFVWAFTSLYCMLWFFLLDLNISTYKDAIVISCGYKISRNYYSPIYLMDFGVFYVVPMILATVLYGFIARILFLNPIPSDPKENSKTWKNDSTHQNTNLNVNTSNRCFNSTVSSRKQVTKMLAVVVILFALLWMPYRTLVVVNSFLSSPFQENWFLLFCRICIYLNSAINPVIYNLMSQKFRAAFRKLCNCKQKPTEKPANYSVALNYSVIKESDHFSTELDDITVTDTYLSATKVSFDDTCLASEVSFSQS

CCCCCCCCSCc1cc(C)c(O)c(CSCCCCCCCC)c1
inactive: Potency [1] | Potency [2] | Potency [3] | outcome [4] | Potency [5] | Potency [6] | Potency [7] | Potency [8]

C=C[Si](C)(C)Cl
inactive: activity change, negative = cytotoxicity [1] -4.28% [at 8.39 µM] | viability change, negative = cytotoxic [2] 9.11% [at 6.97 µM] | activity change, negative = cytotoxicity [3] 9.12% [at 6.97 µM] | activation [4] 0.312% [at 6.97 µM] | activity, negative = inhibition [5] 2.56% [at 4.65 µM] | activation [6] 0.0082% [at 5.23 µM] | activity change, negative = cytotoxicity [7] 1.3% [at 8.39 µM] | caspase activation [8] -0.0006% [at 8.39 µM] | activity change, negative = cytotoxicity [9] 6.64% [at 8.39 µM]

NCc1ccco1
inactive: Potency [1] | Potency [2] | Potency [3] | outcome [4] | Potency [5] | Potency [6] | Potency [7] | Potency [8]

CC1CCC(C(C)(C)O)CC1 (centres undefined)
inactive: Potency [1] | Potency [2] | Potency [3] | outcome [4] | Potency [5] | Potency [6] | Potency [7] | Potency [8] | Potency [9]

CC/C=C(\C)C=O
inactive: Potency [1] | Potency [10] | Potency [3] | outcome [4] | Potency [5] | Potency [6] | Potency [7] | Potency [8]

CC1(C)[C@H]2CC[C@]1(C)C(=O)C2
inactive: Potency [1] | Potency [2] | Potency [3] | outcome [4] | Potency [5] | Potency [6] | Potency [7] | Potency [8]
active: Potency [9] 61.1 µM

CC(=O)CC(N)=O
inactive: Potency [1] | Potency [2] | Potency [3] | outcome [4] | Potency [5] | Potency [6] | Potency [7] | Potency [8] | Potency [9]

c1ccc2cc3c4ccccc4c4ccccc4c3cc2c1
inactive: Potency [1] | Potency [2] | Potency [3] | outcome [4] | Potency [5] | Potency [6]
active: Potency [9] 27.4 µM

CC/C(=C(/c1ccc(O)cc1)c1ccc(OCCN(C)C)cc1)c1ccccc1
active: Potency [1] 32 µM | Potency [10] 18 µM | Potency [7] 18 µM | Potency [9] 32 µM
inactive: Potency [5] | Potency [6]

CCOC(=O)[C@H](O)[C@@H](O)C(=O)OCC
inactive: Potency [1] | Potency [10] | Potency [3] | outcome [4] | Potency [5] | Potency [6] | Potency [7] | Potency [8]

CCOC=C(C(=O)OCC)C(=O)OCC
inactive: Potency [1] | Potency [2] | Potency [3] | outcome [4] | Potency [5] | Potency [6] | Potency [7] | Potency [8] | Potency [9]

O=C1OC(=O)c2cc(-c3ccc4c(c3)C(=O)OC4=O)ccc21
inactive: Potency [1] | Potency [2] | Potency [3] | outcome [4] | Potency [5] | Potency [6] | Potency [8] | Potency [9]

O=C1OCc2ccccc21
inactive: Potency [1] | Potency [2] | Potency [3] | outcome [4] | Potency [5] | Potency [6] | Potency [7] | Potency [9]

C=COCCCC
inactive: Potency [1] | Potency [2] | Potency [3] | outcome [4] | Potency [7] | Potency [9]

COc1cc(OC)nc(NC(=O)NS(=O)(=O)Nc2ccccc2C(=O)N(C)C)n1
inactive: Potency [10] | Potency [2] | Potency [3] | outcome [4] | Potency [5] | Potency [6] | Potency [7] | Potency [8]

CC(=O)Nc1ccc(N=Nc2cc(C)ccc2O)cc1
inactive: Potency [1] | Potency [2] | Potency [3] | outcome [4] | Potency [8]
active: Potency [9] 68.6 µM

CCC1(C)C(=O)N(Cl)C(=O)N1Cl (centres undefined)
inactive: Potency [1] | Potency [3] | outcome [4] | Potency [5] | Potency [6] | Potency [7] | Potency [8] | Potency [9]

C=C1C(CCl)(CCl)C2(Cl)C(Cl)C(Cl)C1(Cl)C2(Cl)Cl (centres undefined)
inactive: Potency [2] | outcome [4] | Potency [5] | Potency [6]
active: Potency [1] 67.8 µM | Potency [3] 54.3 µM | Potency [9] 53.8 µM

Nc1ccc(N)c([N+](=O)[O-])c1
active: Potency [9] 40.9 µM
inactive: Potency [1] | Potency [8]

CSc1ccc(O)cc1C
inactive: Potency [2] | Potency [3] | outcome [4] | Potency [8]
active: Potency [1] 61.1 µM
